Screening results as filed in PubChem.
VDR inh – vitamin D3 receptor (human) inhibition. P11473. AID 504847. Potency, µM, without a hit: max response, negative = inhibition, usual class: inhibitors. VDR-SRC2-3 peptide fluorescence polarization, 2 h. 400,000 compounds, 0.93% hits; further: potency means the concentration at half of the fitted maximal effect
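The screen uses fluorescence polarization to detect compounds that interfere with recruitment of the SRC2-3 coactivator peptide to VDR; plates are read after 2 h at room temperature.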
G9a inh – inhibitors of human histone lysine methyltransferase G9a; Potency, µM (top dose mostly 102 µM), for the others: at the highest dose activity, negative = inhibition, usual class: inhibitors; G9a H3K9 monomethylation, AlphaScreen, 2 h; AID 504332; 350,000 compounds, 8.8% hits; further: potency means the concentration at half of the fitted maximal effect; nearly all actives have a fitted effect of over 75% in size
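Readings reflect AlphaScreen signal from monomethyl-H3K9 antibody detection. HMT at 20 nM; substrate b-H3K9 500 nM; cofactor SAM 20 uM; 2 h RT reaction; compounds tested as titrations in qHTS with 15 min preincubation.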
MmCpn inh – inhibitors of Methanococcus maripaludis chaperonin TRiC (MmCpn). purified Mm-Cpn ATPase, ADP Transcreener TR-FRET. Potency, µM (top dose mostly 76.9 µM), for inactives: at the top dose activity, negative = inhibition, most hits filed as inhibitors. 330,000 compounds, 0.031% hits; further: potency means the concentration at half of the fitted maximal effect; nearly all actives have a fitted effect of over 80% in size
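25 nM Mm-CPN + cpd, 10 min 37°C; + 10 uM ATP, 30 min 37°C; buffer 30 mM Tris pH 7.4, 100 mM KCl, 5 mM MgCl2, 1 mM DTT; Transcreener ADP HTRF detection 30 min RT.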
PLK1 PBD inh – inhibitors of human PLK1 polo-box domain binding | P53350 | Plk1 PBD binding of FITC phosphopeptide, fluorescence polarization | Potency, µM, for the others: max response, negative = inhibition, usual class: inhibitors | 360,000 compounds, 2.8% hits | AID 720504; further: potency means the concentration at half of the fitted maximal effect; series mostly up to about 57 µM; nearly all actives have a fitted effect of over 65% in size
Target sequence (P53350 whole entry, looked up, the tested form may be a part): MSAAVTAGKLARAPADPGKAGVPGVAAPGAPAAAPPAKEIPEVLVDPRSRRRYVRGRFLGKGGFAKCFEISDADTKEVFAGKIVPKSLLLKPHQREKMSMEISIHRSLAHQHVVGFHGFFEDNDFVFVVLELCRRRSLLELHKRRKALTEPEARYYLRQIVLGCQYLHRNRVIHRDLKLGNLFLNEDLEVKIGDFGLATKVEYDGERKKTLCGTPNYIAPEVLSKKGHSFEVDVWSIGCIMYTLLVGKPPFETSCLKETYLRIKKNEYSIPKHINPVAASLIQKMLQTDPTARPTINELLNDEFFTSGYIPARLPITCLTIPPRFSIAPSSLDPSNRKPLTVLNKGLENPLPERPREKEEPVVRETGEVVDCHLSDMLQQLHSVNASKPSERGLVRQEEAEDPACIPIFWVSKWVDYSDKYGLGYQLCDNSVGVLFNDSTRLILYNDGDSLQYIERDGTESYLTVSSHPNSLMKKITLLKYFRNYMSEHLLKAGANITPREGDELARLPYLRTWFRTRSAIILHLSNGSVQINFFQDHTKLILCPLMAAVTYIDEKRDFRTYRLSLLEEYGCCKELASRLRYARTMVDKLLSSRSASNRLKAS
Sfp inh – blocks B. subtilis Sfp PPTase activity | Biochemical Sfp PPTase activity, qHTS | 310,000 compounds, 3.5% hits | Q9F4F7 | Potency, µM, without a hit: largest response in the series, negative = inhibition, usual class: inhibitors;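 further: the enzyme is Sfp with the accession as filed and its product quenches rhodamine fluorescence; potency means the concentration at half of the fitted maximal effect; 0% = enzyme reaction without inhibitor and -100% = no enzyme wells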
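Step 1, compound plus 15 nM Sfp-PPTase, 15 min, room temperature. Step 2, add rhodamine-CoA (5 uM) and BHQ-2-YbbR (12.5 uM). Step 3, read 525/598 nm fluorescence at 0 and 30 min.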
CCT modulator – cytosolic chaperonin activity modulation | activity change, % (concentration not given with the values), hits read low | AID 651819 | 360,000 compounds, 0.3% hits | purified chaperonin ATPase assay, HTRF ADP detection, 30 min; in the data active means activity change below about -30%
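TRiC at 40 or 20 nM final (batch-dependent) in 30 mM Tris pH 7.4, 100 mM KCl, 5 mM MgCl2, 1 mM DTT, with compound at single 76 uM and 10 uM ATP, 30 min at 37 deg C. ADP detected by HTRF Transcreener, 665/615 ratio.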
* hit, by the source's call; ? = inconclusive; · = not tested or not shown; ! = not confirmed by another sample; [ ] = remark or other dose. Shown are actives, neighbours in structure and some others; about 10% of the full set was active somewhere. Unless noted, the call rests on the fitted dose curve; in most records, active means well fitted curve in the direction sought with a large enough effect; inconclusive means small, poorly fitted or top-dose-only effect, or another doubt; inactive means no such curve, though single readings can be large; an effect the other way counts as inactive or inconclusive. Unless noted, on the % scale 0 is the no-effect control and ±100 the full control effect.

SMILES	VDR inh	G9a inh	MmCpn inh	PLK1 PBD inh	Sfp inh	CCT modulator
Cn1c(O)c(N=NC(=O)c2ccccc2O)c2ccccc21	?	?	-1.1%	3.36µM*	?	-4.1
O=C(NCc1ccccn1)c1ccc(/C=N/O)nc1	-1.7%	-4.9%	-1.7%	-4.0%	50.1µM*	-2.4
O=C(NCCCN1CCc2ccccc2C1)C1CCN(c2nnc(-n3cccc3)s2)CC1	-4.3%	50.1µM*	2.5%	-2.4%	-15.5%	0.3
CC(C)(C)c1ccc(S(=O)(=O)NCc2nc3cccnc3n2Cc2ccccc2Cl)cc1	-6.0%	11.8%[59 µM]	·	·	·	·
N#CCc1c(C#N)c(N)nc(N2CCN(c3ccc(F)cc3)CC2)c1C#N	3.0%	50.1µM*	0.5%	-6.3%	-11.2%	-0.3
COc1ccc(/C=C(\C#N)C(=O)c2cccn2C)cc1	-8.2%	-25.2%	-0.7%	-9.6%	-4.5%	-1.4
CN(C)CCCN1C(=O)c2oc3ccc(Cl)cc3c(=O)c2C1c1cccnc1 (stereo not given)	-11.0%	50.1µM*	-6.0%	-5.0%	-1.6%	0.5
O=C(c1cc(-c2cccc(Cl)c2)on1)N1CCCCC1	-9.1%	-4.2%[59 µM]	·	·	·	·
Cc1ccnc(NC(c2ccncc2)c2c(C)[nH]c3ccccc23)c1 (stereo not given)	-11.1%	10µM*	-0.9%	-23.5%	-6.8%	-4.7
COc1ccc2c(c1)sc(=N)n2C	5.9%	20µM*	2.9%	5.0%	2.4%	-3.4
Nc1nc2c(nc(Br)n2C2O[C@H]3COP(=O)(O)O[C@@H]3C2O)c(=O)[nH]1 (stereo not given in full)	·	29.0%[12.7 µM]	·	·	·	·
C/C(=N/N=C(/N)SCc1ccccc1)C(C)(C)C	7.0%	10µM*	2.7%	-17.4%	4.6%	-5.3
Fc1ccc(-c2n[nH]c(=S)n2-c2ccc3c(c2)OCCO3)cc1	-15.3%	·	-7.3%	-28.7%	?	0.7
COc1ccccc1CN1CCN(C(CC(C)C)c2nnnn2Cc2cccs2)CC1 (stereo not given)	-2.4%	?	1.3%	-2.1%	89.1µM*	1.9
CCCCn1c(SCC(=O)c2ccc(OCC)cc2)nc2cc(S(N)(=O)=O)ccc21	-1.8%	?	-10.4%	-18.6%	1.5%	-4.4
CC(=O)Nc1ccc(-n2cc(-c3ccccc3)[nH]c2=S)cc1	-11.2%	1.41µM*	-0.5%	-16.2%	39.8µM*	-0.3
CC(=O)Nc1ccc(/C=N/Nc2nc3ccccc3[nH]2)cc1	16.1%	-34.8%	-5.3%	-3.0%	10µM*	0.4
C=CCn1c(C(C)NC(=O)c2ccccc2C)n[nH]c1=S (stereo not given)	-13.1%	20µM*	0.6%	-2.1%	-0.6%	-1.3
O=C1c2ccccc2C(=O)N1c1ccc(Cl)cc1	·	11.6%[59 µM]	1.0%	·	8.3%	·
C=CCOC(=O)N[C@H](/C(C(=O)OC)=C(\C)NCc1ccccc1)c1ccc2c(c1)OCO2	-1.0%	·	·	·	-9.5%	·
CCC(CC)C(=O)Nc1nnc(S(=O)(=O)N2CCc3ccccc32)s1	5.0%	7.08µM*	?	-2.8%	10.2%	0.0
COc1cccc(CCC(=O)Nc2cc3c(cc2C(=O)O)OCCCO3)c1OC	-11.5%	7.94µM*	1.4%	-5.5%	·	-2.2
O=C(NCc1ccco1)c1ccc(Oc2ccccc2)cc1	3.7%	?	17.8%	-6.7%	79.4µM*	-0.6
COc1ccc(C)cc1S(=O)(=O)N1CCOCC1	-24.8%	·	2.0%	18.9µM*	12.2%	0.2
COc1ccc(C)c2sc(N(Cc3cccnc3)C(=O)C3CCCCC3)nc12	14.1%	-30.5%[59 µM]	·	·	·	·
SMILES	VDR inh	G9a inh	MmCpn inh	PLK1 PBD inh	Sfp inh	CCT modulator
CC[C@]1(c2ccccc2)NC(=O)N(C)C1=O	-3.3%	22.7%[21.5 µM]	·	·	6.8%	·
N#Cc1c(N)sc2c1CCCCCC2	0.3%	17.8µM*	-18.9%	-25.4%	39.8µM*	0.5
COc1ccc(CNC(=O)C2(c3cccs3)CCOCC2)cc1	10.2%	-37.7%[59 µM]	·	·	·	·
COc1ccc(C(=O)c2c(N)c(C(=O)Nc3cccc(OC)c3)c3ccccn23)cc1	17.3%	28.2µM*	·	·	·	·
COc1cccc(-c2cn(-c3cccc(C(F)(F)F)c3)c(=S)[nH]2)c1	14.5%	22.7%[0.501 µM]	-9.1%	-3.9%	-9.9%	-1.6
Cc1ccc(-c2cc(C(=O)NCc3ccco3)c3ccccc3n2)o1	-3.3%	?	-3.9%	?	44.7µM*	2.7
Cc1cc(C)cc(NCc2cc3c(cc2[N+](=O)[O-])OCO3)c1	-10.3%	44.7µM*	-1.8%	-8.6%	-10.3%	-2.4
Cn1c(=O)c2nc(SCC(=O)Nc3cc(Cl)ccc3Cl)n(C)c2n(C)c1=O	10.3%	6.9%[59 µM]	·	·	·	·
O=C(O)CCc1ccc(S(=O)(=O)Nc2cc(C(F)(F)F)ccc2N2CCCC2)cc1	-26.6%	28.2µM*	1.6%	?	·	-9.7
COC(=O)c1scc(-c2ccc(C)cc2)c1S(=O)(=O)Nc1ccc(OC(F)(F)F)cc1	15.0%	3.4%[59 µM]	·	·	·	·
CCc1ccccc1NC(=O)c1nc2nc(C)cc(C(F)F)n2n1	-8.9%	11.0%[59 µM]	·	·	·	·
c1coc(-c2nc(N=C3N=c4ccccc4=N3)[nH]c2-c2ccco2)c1	·	·	·	-0.7%	·	0.1
C=CCOc1cccc(/C=C\c2nc(O)c([N+](=O)[O-])c(=O)[nH]2)c1	14.1µM*	-0.9%	-2.2%	-7.3%	-4.2%	0.0
O=C(O)COc1ccccc1/C=N/n1c(C2CCCCC2)n[nH]c1=S	?	8.91µM*	1.3%	?	50.1µM*	-1.3
CCOC(=O)N/N=C1/C[C@@H](O)[C@@H](O)[C@@H]2[C@@H]3C(=O)N(C[C@@H]4CCCO4)C(=O)[C@H]3CC[C@H]12	·	·	·	·	-15.1%	·
CCn1c2ccc(C)cc2c2nnc(NN)nc21	-14.7%	50.1µM*	-1.3%	1.2%	-16.6%	-0.6
COC(=O)C1=CN(C(C)C)C=C(C(=O)OC)C1c1cccc(OC)c1	-2.1%	51.6%[12.7 µM]	-1.1%	-1.7%	7.0%	0.3
CCOc1ccc(NC(=O)Cn2c(=O)n(CCc3ccccc3)c(=O)c3c4c(sc32)CN(C(C)=O)CC4)cc1	-3.8%	15.1%[59 µM]	·	·	·	·
CC(C)NC[C@@H](O)COc1ccc(CCOCC2CC2)cc1	9.6%	4.0%[21.5 µM]	·	·	15.2%	·
Cc1nc(Cl)c2c(n1)NC1=C(O2)C(=O)CCC1	4.4%	11.1%[59 µM]	-2.1%	21.2µM*	-2.3%	-0.3
Cc1ccc(NC2=C(CC(=O)O)C(c3ccc(F)cc3)N(c3ccc(C)cc3)C2=O)cc1 (stereo not given)	?	-34.8%[59 µM]	·	·	·	·
COC(=O)c1ccc(NC(=O)C(=O)NCCc2sc(-c3cccc(F)c3)nc2C)cc1	-2.5%	1.8%[59 µM]	·	·	·	·
Cc1ccc(CNC(=O)C(=O)NCC(c2ccco2)S(=O)(=O)c2ccccc2)cc1 (stereo not given)	-7.9%	2.6%[59 µM]	·	·	·	·
